WRN helicase inh: inhibitors of human WRN helicase; Q14191; WRN helicase unwinding, fluorescent forked duplex, kinetic; Potency, µM (titrated, usually from 114 µM), for the others: at the top dose activity change, negative = inhibition, hits mostly inhibitors; 360,000 compounds, 0.46% hits; AID 651768; further: nearly all actives have a fitted effect of over 55% in size
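Enzyme (20 nM final) and test compound sit together 15 min at room temperature before substrate addition. Substrate is a single-forked duplex oligonucleotide (100 nM) labelled with fluorophore and quencher, with 2 mM ATP; helicase unwinding raises red fluorescence, read kinetically.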
APE1 inh-1: APE1 (human) endonuclease inhibition; AID 2517; Potency, µM (top dose mostly 65.8 µM), without a hit: at the top dose activity change, negative = inhibition, hits mostly inhibitors; P27695; recombinant APE1, TAMRA/BHQ-2 abasic DNA cleavage fluorescence; 350,000 compounds, 0.35% hits;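 further: plate controls were vehicle for no effect and reference inhibitor for full effect; nearly all actives have a fitted effect of over 55% in size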
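0.75 nM APE1 + cpd, 15 min RT; start w/ 50 nM TAMRA/BHQ-2 THF-abasic dsDNA; kinetic fluor 525/598 nm ×3 reads @60 s; Δ(read3−read1); normalized to DMSO and NSC13755 control wells.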
FEN1 inhibitor: blocks human flap endonuclease 1; P39748; Recombinant FEN1 flap cleavage, fluorescence, 15 min; Potency, µM (series often up to 114 µM), inactives show top-dose activity change, negative = inhibition, most hits filed as inhibitors; 390,000 compounds, 0.35% hits; further: nearly all actives have a fitted effect of over 65% in size
Target sequence (P39748 whole entry, looked up): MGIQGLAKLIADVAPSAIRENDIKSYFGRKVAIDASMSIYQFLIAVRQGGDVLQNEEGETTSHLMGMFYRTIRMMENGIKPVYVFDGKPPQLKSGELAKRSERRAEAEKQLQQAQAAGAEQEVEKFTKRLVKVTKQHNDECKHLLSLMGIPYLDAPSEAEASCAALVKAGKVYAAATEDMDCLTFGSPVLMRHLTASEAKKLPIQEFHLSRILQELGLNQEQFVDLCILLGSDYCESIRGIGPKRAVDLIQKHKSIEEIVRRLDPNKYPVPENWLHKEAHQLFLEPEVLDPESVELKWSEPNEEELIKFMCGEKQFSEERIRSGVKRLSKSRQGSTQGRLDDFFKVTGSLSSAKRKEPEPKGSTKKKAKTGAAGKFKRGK
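Reaction started by adding substrate (50 nM final) to 10 nM enzyme after 15 min room-temperature compound preincubation. Reads at 0 and 15 min, with data normalized and fitted to a four-parameter Hill equation.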
L3MBTL1 block: L3MBTL1 (human) inhibition | AlphaScreen L3MBTL1–H3K9me1 peptide binding | Q9Y468 | 230,000 compounds, 0.66% hits | Potency, µM (titrated, usually from 57.1 µM), inactives show at the highest dose activity, negative = inhibition, most hits filed as inhibitors; further: nearly all actives have a fitted effect of over 60% in size
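AlphaScreen assay: L3MBTL1 (50 nM final) was preincubated 30 min at room temperature with biotinylated H3(1-15)K9me1 peptide (75 nM final), then 30 min with library compounds; streptavidin donor and nickel chelate acceptor beads (10 ug/mL final) added, 30 min dark.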
BLM helicase inh: Bloom syndrome helicase (human) inhibition; Potency, µM (highest dose often 56.1 µM), for the others: at the highest dose activity change, negative = inhibition, usual class: inhibitors; 350,000 compounds, 0.2% hits; recombinant BLM DNA unwinding, fluorescence dequenching; P54132;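 further: plate controls were vehicle for no effect and no enzyme for full effect; nearly all actives have a fitted effect of over 35% in size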
RECQ1 inh: blocks DNA unwinding by human RECQ1; 240,000 compounds, 0.54% hits; P46063; Potency, µM (titrated, usually from 57.3 µM), for the others: at the top dose activity, negative = inhibition, hits mostly inhibitors; RECQ1 DNA unwinding, red fluorescence kinetic read; AID 2549;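 further: plate controls were vehicle for no effect and no enzyme for full effect; nearly all actives have a fitted effect of over 30% in size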
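50 nM RECQ1T1 preincubated 15 min with compound in Tris pH 8.0 buffer with MgCl2, DTT, Tween-20 and 2.5 ug/ml poly(dI-dC); started with 200 nM TAMRA/BHQ-2 forked duplex and 2 mM ATP. Unwinding read as fluorescence (525/598 nm), two reads 2 h apart.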
APE1 dye cs: displaces fluorescent dye from DNA, flagging APE1 artifacts | shares compounds with APE1 inh-1 | DNA fluorescent dye displacement counterscreen, fluorescence | Potency, µM (highest dose often 28.5 µM), inactives show at the top dose activity change, negative = inhibition, actives largely listed as inhibitors | 480 compounds, 7% hits | AID 2564;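 further: loss of thiazole orange fluorescence as the dye is displaced from duplex DNA; 0% = ThO with dsDNA and no compound and -100% = ThO without dsDNA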
EndoIV counter: Endo IV (E. coli) inhibition counter-screen. E. coli Endo IV, fluorogenic AP-site DNA cleavage. Potency, µM (series often up to 27.1 µM), for the others: at the highest dose activity change, negative = inhibition, usual class: inhibitors. shares compounds with APE1 inh-1. 560 compounds, 4% hits;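 further: plate controls were uninhibited enzyme wells for no effect and no enzyme buffer wells for full effect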
APE1 inh-2: APE1 (human) endonuclease inhibition, confirmation | Potency, µM (highest dose often 57.1 µM), for inactives: top-dose activity change, negative = inhibition, hits mostly inhibitors | shares compounds with APE1 inh-1 | purified APE1, fluorogenic abasic-site DNA cleavage | 750 compounds, 44% hits; further: nearly all actives have a fitted effect of over 30% in size
APE1 FP: displaces DNA from human APE1 in FP assay | shares compounds with APE1 inh-1 | APE1 binding to TAMRA-labelled double-stranded DNA, fluorescence polarization displacement | Potency, µM (titrated, usually from 28.5 µM), for the others: at the highest dose activity, negative = inhibition, actives largely listed as inhibitors | 480 compounds, 7% hits | AID 2573
* = called active by the depositor; i = inactive; ? = inconclusive; · = not tested or not shown; [ ] = dose if it differs, or a comment. Compounds with a hit are over-represented: about 1% of the library has one in this group of screens. The call rests on the fitted dose curve; in most records, active means well fitted curve in the direction sought with a large enough effect; inconclusive means small, poorly fitted or top-dose-only effect, or another doubt; inactive means no such curve, though single readings can be large; an effect the other way counts as inactive or inconclusive. Unless noted, on the % scale 0 is the no-effect control and ±100 the full control effect; potency means the concentration at half of the fitted maximal effect.

SMILES | WRN helicase inh | APE1 inh-1 | FEN1 inhibitor | L3MBTL1 block | BLM helicase inh | RECQ1 inh | APE1 inh-2 | others
c1ccc2c(c1)ccn2CCCN1CCCCC1 | 4.4% | · | -2.7% | · | · | · | ·
COc1ccccc1N1CCN(c2ncc3c(n2)CCN(Cc2ccccc2C)C3)CC1 | · | · | 1.1% | · | -9.4% | · | ·
O=c1c(-c2cc(O)c(O)c(O)c2)coc2cc(O)c(O)c(O)c12 | · | 0.316µM* | · | · | 11.2µM* | 1.26µM* | 0.398µM* | EndoIV counter=7.1%[57.1 µM]
COc1ccc(/C=C/C(=O)c2cc(C(=O)/C=C/c3ccc(OC)cc3)c(O)cc2O)cc1 | · | · | 15.4% | · | · | · | ·
Cc1ccc(CNC(=O)CCNC(=O)c2ccco2)cc1 | -0.4% | ? | -8.4% | 1.4% | -0.4% | 6.2% | ? | APE1 dye cs=-1.7%;EndoIV counter=0.4%;APE1 FP=-7.0%
COc1cccc(N=C2NC(=O)/C(=C/c3cc([N+](=O)[O-])ccc3O)S2)c1 | -11.3%[11.6 µM] | ? | ? | · | -6.2% | · | ·
O=C1O[C@H]([C@@H](O)CO)C(O)=C1O | 4.6% | 33.1% | 11.8% | ? | 1.7% | -6.1% | ·
COC(=O)c1ccccc1NC(=O)COC(=O)/C=C/c1ccco1 | -4.3% | ? | 1.6% | -18.6% | -12.0% | -15.1% | ? | APE1 dye cs=1.7%;EndoIV counter=-0.9%;APE1 FP=-13.7%
O=C(Nc1nccs1)c1cn(-c2ccccc2)nc1-c1ccncc1 | -12.6% | 7.0% | -21.7% | -4.1%[11.4 µM] | -15.0% | -12.2% | -17.1%
Cc1nc2ccc(S(=O)(=O)N(CC(=O)Nc3cccc(F)c3)Cc3ccccc3)cc2s1 | · | · | -23.0% | · | -5.4% | · | ·
O=C(Nc1ccccc1C(=O)OCc1cc(=O)n2c3c(sc2n1)CCCC3)c1ccc(F)cc1 | · | · | 0.6% | · | 0.3% | · | ·
O=C1C[C@H](c2ccc3ccccc3c2)N1S(=O)(=O)c1ccccc1[N+](=O)[O-] | · | -3.1% | 5.6% | · | 0.3% | 17.5% | ·
O=C(c1ccc2c(c1)N(Cc1cccc(Cl)c1)C(=O)c1ccccc1S2)N1CCOCC1 | · | · | -21.3% | · | -3.5% | · | ·
Nc1ccc(C(=O)O)c(O)c1 (tested in a mixture with another compound) | · | -0.2% | · | · | -3.6% | -2.5% | ·
CC(=O)Nc1cc(-c2ccsc2)cn2c(-c3ccc(F)cc3)cnc12 | -0.8% | · | · | · | · | · | ·
CC(=O)NC(c1ccco1)c1cc(Cl)c2cccnc2c1O (stereo not given) | · | -4.7% | · | -28.2% | · | · | ·
CCSc1cc(N2CCCC2)nc(-c2ccc(F)cc2)n1 | -1.2% | -1.8% | -4.8% | 12.1% | -0.2% | 6.5% | ·
CC(C)(C)C1CCc2c(sc(NC(=O)C3c4ccccc4Oc4ccccc43)c2C(N)=O)C1 (stereo not given) | · | · | 0.5% | · | -9.8% | · | ·
O=C1CSC(=S)N1N=Cc1c(O)ccc2ccccc12 | ? | · | -12.7% | · | · | · | ·
CCn1cc(C(=O)O)c(=O)c2cc3c(cc21)OCO3 | · | 2.4% | · | -3.6% | -1.7% | -2.0% | -11.7% | EndoIV counter=2.8%[57.1 µM]
CCOc1ccc(NC(=O)N2CC3CCCN3c3ccccc32)cc1 (stereo not given) | · | · | -5.5% | · | -5.8% | · | ·
O=C(NCCO)c1ccc(-c2ccc3nncn3c2)cc1 | -9.3% | · | · | · | · | · | ·
O=C(COC(=O)c1cccnc1Cl)NCc1ccco1 | ? | ? | -0.1% | -26.5% | -8.0% | i | ?
CC1(C(=O)NS(=O)(=O)c2cccs2)CCN1C(=O)CC1CC1 (stereo not given) | 8.3% | · | · | · | · | · | ·
CCOC(=O)NC1(Nc2ccc(Cl)cn2)Oc2ccccc2O1 | · | 2.51µM* | · | 11.2µM* | -7.0% | 22.4µM* | -22.1%
